Screening data: PubChem BioAssay, several laboratories
PostGolgi ctrl = growth of the yeast control strain, post-Golgi counter-screen. inhibition, % at 10 µM. AID 738. 5% of 98,000 active. efflux-deficient yeast background strain, growth absorbance A615, 16 h
CYP2C19 inh = blocks human cytochrome P450 2C19; P33261; CYP2C19 Supersomes, luciferin-H EGE luminescence, 30 min; inhibition, % at 5 µM; 21% of 96,000 active; AID 778;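 active = CYP2C19 inhibition above a set limit at 5 µM in the primary screen, cut at about 50% in these data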;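 note: plate controls were negative control wells for no effect and 2.5 mM tranylcypromine positive control for full effect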
PostGolgi yeast = growth inhibition of a yeast mutant, post-Golgi transport screen; 0.9% of 98,000 active; inhibition, % at 10 µM; post-Golgi transport phenotypic cell assay; AID 739;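 note: yeast cells grown in 1536-well plates; yeast grown about 18 h at 30C before absorbance read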
CYP2C9 act = increases human cytochrome P450 2C9 activity; P11712; 1.4% of 96,000 active; AID 1024; recombinant CYP2C9, luciferin-H conversion, luminescence; stronger effect = higher value; factor 1 = untreated enzyme, 0 = blocked; activation factor at 5 µM;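 active = activation factor of 2 or more for CYP2C9 at a 5 µM dose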;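 note: 0 = sulfaphenazole-blocked wells and 1 = vehicle-only wells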
Target sequence (P11712 whole entry, looked up): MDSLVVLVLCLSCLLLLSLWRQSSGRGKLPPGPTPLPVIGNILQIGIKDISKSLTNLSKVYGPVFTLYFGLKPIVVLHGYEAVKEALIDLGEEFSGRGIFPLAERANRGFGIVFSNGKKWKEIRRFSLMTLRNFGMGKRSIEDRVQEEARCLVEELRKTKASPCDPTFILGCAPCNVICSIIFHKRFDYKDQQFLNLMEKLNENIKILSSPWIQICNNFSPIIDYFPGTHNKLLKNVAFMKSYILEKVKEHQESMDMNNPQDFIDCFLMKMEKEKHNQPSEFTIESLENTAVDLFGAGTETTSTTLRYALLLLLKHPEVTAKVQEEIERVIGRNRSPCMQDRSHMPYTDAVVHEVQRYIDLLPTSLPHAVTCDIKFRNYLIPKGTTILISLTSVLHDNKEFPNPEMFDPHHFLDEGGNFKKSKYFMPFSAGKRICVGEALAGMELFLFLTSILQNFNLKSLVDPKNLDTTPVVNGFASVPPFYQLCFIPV
CYP2C9 inh = blocks human cytochrome P450 2C9 | P11712 | CYP2C9 Supersomes, luciferin-H conversion, luminescence | inhibition, % at 5 µM | 20% of 96,000 active | AID 777;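 active = blocking of liver enzyme CYP2C9 beyond about 50% at 5 µM, limit read from the data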
CYP2C19 act = activators of human cytochrome P450 2C19. 96,000 tested, under 10 active. AID 1025. recombinant CYP2C19, luciferin-H EGE luminescence; stronger effect = higher value; 0 = fully inhibited enzyme, 1 = untreated enzyme. P33261. activation factor at 5 µM;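 active = activation factor of at least 2 at 5 µM in the primary screen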;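 note: 0 = wells with 2.5 mM tranylcypromine and 1 = vehicle-only wells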
Active calls of the source: *; . = no result shown. Shown are actives, neighbours in structure and some others; about 32% of the full set was active somewhere. Cut-off read from the data, not from the text of the source, unless noted: active = inhibition above about 30%; inactive = the rest.

SMILES	PostGolgi ctrl	CYP2C19 inh	PostGolgi yeast	CYP2C9 act	CYP2C9 inh	CYP2C19 act
COc1ccccc1CNC(=O)c1cnn2c(C(F)F)cc(C)nc12	20	61*	-1	2.2*	-120	0.4
COc1cc(OC)c(NS(=O)(=O)c2coc(C(N)=O)c2)cc1Cl	-10	96*	0	0.8	17	0
COc1ccc(CC(=O)NNC(=S)Nc2ccccc2)cc1Br	-4	74*	-4	0.6	37	0.3
COc1ccc(N2Cc3ccccc3C2)cc1Cl	6	12	1	0.4	58*	0.9
O=C(NCc1cccnc1)C1c2ccccc2C(=O)N1Cc1ccccc1 (stereo not given)	10	63*	-5	0.8	22	0.4
Cc1nnc(N/N=C/c2cc([N+](=O)[O-])c(N3CCC(C)CC3)cc2N2CCC(C)CC2)n1N	17	12	-7	0.8	21	0.9
Cc1nc2ccccc2n1CC(=O)OCC(=O)NCCc1ccccc1	3	-17	4	1.2	-15	1.2
COc1ccc(Cc2nnc(SCC(=O)Nc3nc(C)cs3)o2)cc1	4	7	7	0.9	6	0.9
COC(=O)c1cc(OC)c(OC)cc1NC(=S)N1CCN(Cc2ccccc2)CC1	1	100*	3	0.6	44	0
COc1ccc(-c2cn3c(C)c(C(=O)Nc4ccncc4)sc3n2)cc1	8	37	-1	0.7	30	0.6
COc1ccc(OC)c(C(=O)CSc2nc3c(c(=O)n(C)c(=O)n3C)n2C(C)C)c1	5	45	-2	0.5	54*	0.6
O=C(OC(C(=O)NCc1cccs1)c1ccccn1)c1cccs1 (stereo not given)	3	59*	-4	0.8	23	0.4
COc1cccc(OC)c1-c1nnc(-c2cn(C)c3ccccc23)o1	11	21	8	0.8	19	0.8
N#Cc1nc(-c2ccco2)oc1N1CCCC1	4	15	-9	1.2	-24	0.9
O=C(c1ccc(CN2CCOCC2)cc1)N1CCC(Cc2ccccc2)CC1	4	66*	-3	0.3	71*	0.3
Cc1cccnc1Nc1nc(-c2ccccn2)cs1	52*	-1	101*	1	4	1
CC(=O)Nc1ccc(NS(=O)(=O)c2cn(C)c(=O)n(C)c2=O)cc1	-1	-17	17	1.2	-15	1.2
O=C(CN(CCc1ccccc1)C(=O)CNS(=O)(=O)c1ccccc1)NCc1ccco1	-5	20	-7	0.9	10	0.8
CC1CCN(C(=O)CSc2nnc(-c3ccco3)o2)CC1	5	3	1	1.1	-6	1
Cc1nn(C(C)C(=O)NNC(=S)Nc2ccc(Cl)cc2)c(C)c1[N+](=O)[O-] (stereo not given)	-3	0	-2	0.4	64*	1
Cc1ccc(CNCCC2=CCCCC2)cc1	14	94*	-5	1	-4	0.1
O=C1c2cc(S(=O)(=O)NCCCO)ccc2-c2ccc(S(=O)(=O)NCCCO)cc21	-9	4	3	0.4	58*	1
COc1ccc(S(=O)(=O)Nc2ccc(O)c3ccccc23)cc1	.	97*	.	0.3	67*	0
Cc1cc(C(=O)NCCCN2CCOCC2)n(-c2ccccc2)n1	-2	2	4	0.9	14	1
O=C(c1cccc(C(=O)N2CCN(c3ccccc3)CC2)c1)N1CCN(c2ccccc2)CC1	7	41	-4	0.7	34	0.6
SMILES	PostGolgi ctrl	CYP2C19 inh	PostGolgi yeast	CYP2C9 act	CYP2C9 inh	CYP2C19 act
Cc1cc(C)cc(OCC(=O)Nc2ccc(F)cc2)c1	6	59*	-1	1	0	0.4
Cc1nc(N2CCN(C(=O)c3ccco3)CC2)c2oc3ccccc3c2n1	.	70*	.	0.5	53*	0.3
Cn1nc(-c2ccc(OCC(=O)Nc3cccnc3)cc2)c2ccccc2c1=O	5	8	4	0.3	71*	0.9
COc1ccc(C(c2sc3nc(C)nn3c2O)N2CCC3(CC2)OCCO3)cc1 (stereo not given)	3	45	15	0.9	11	0.6
COCCNC(=O)C(C)N(c1ccc(OC)cc1)S(C)(=O)=O (stereo not given)	19	23	0	1.3	-29	0.8
Cc1nnc(SCC(=O)c2c(N)n(C)c(=O)n(C)c2=O)n1Cc1ccccc1	-7	-12	-6	1.1	-14	1.1
CS(=O)(=O)N1CCC(C(=O)Nc2ccc(Br)cc2F)CC1	9	-1	-3	1.1	-8	1
CC(=O)N1CCc2cc(S(=O)(=O)NCCC(=O)NCCc3ccc(C)cc3)ccc21	-1	6	5	0.4	59*	0.9
COC(=O)C(C(C)=O)C1=C/C(=N\S(=O)(=O)c2ccc(C)cc2)c2ccccc2C1=O (stereo not given)	6	90*	1	0.1	89*	0.1
O=C(c1ccc(S(=O)(=O)N2CCOCC2)cc1)N(Cc1ccco1)Cc1cccs1	5	18	2	0.6	42	0.8
O=C(C1CCN(S(=O)(=O)c2cnc[nH]2)CC1)N1CCn2c1nc1ccccc12	22	60*	9	0.4	64*	0.4
Cc1ccccc1Nc1nc(N)nc(CN2C(=O)NC3(CCCCC3C)C2=O)n1 (stereo not given)	-6	8	-10	1.1	-8	0.9
Cc1cccc(C)c1NC(=O)N1C2CCCC1CC(NC(=O)C(C)(C)C)C2 (stereo not given)	5	1	-3	0.8	18	1
Cc1sc(NC(=O)c2ccco2)c(C(c2cccnc2)N2CCCC2)c1C (stereo not given)	39*	33	0	0.5	53*	0.7
CC(C)N(Cc1ccccc1)S(=O)(=O)N(C)C	-2	77*	4	0.8	23	0.2
Cc1ccc(NC(=O)C2CCN(S(=O)(=O)c3cnc[nH]3)CC2)nc1	1	7	5	0.7	32	0.9
CC(NC(=O)NCCCn1ccnc1)(C(F)(F)F)C(F)(F)F	3	91*	-1	0.3	68*	0.1
CCOC(=O)N1CCN(CCC(=O)Nc2ccc(C)cc2)CC1	7	6	-1	1	3	0.9
O=C(NC1CCCC1)C1CCCN1S(=O)(=O)c1cccc2cccnc12 (stereo not given)	4	59*	-1	1	4	0.4
Cc1ccc(CC2CC(=O)N(c3nc4ccccc4n3C)C2=O)cc1 (stereo not given)	-3	8	0	1.5	-46	0.9
CCCCCCCCCCCC(=O)N/N=C/c1ccco1	11	26	16	0.4	56*	0.7
Cc1ccc(N2CCCCn3c2nc2c3c(=O)[nH]c(=O)n2C)cc1	17	8	5	0.9	12	0.9
COc1cccc(NC(=O)CSc2nnc(-c3cccs3)n2C)c1	-7	24	7	0.9	11	0.8
CCOc1ccccc1CNC(=O)C1CCN(c2nc3ccccc3o2)CC1	24	24	-4	1	-2	0.8
